Screening data from PubChem BioAssay.
Shown are actives, neighbours in structure and some others; about 11% of the full set was active somewhere.
NIH3T3 tox – cytotoxic compounds in NIH 3T3 cells | NIH 3T3 viability, CellTiter-Glo ATP luminescence, 48-72 h | Potency, µM (series often up to 96.7 µM), usual class: inhibitors | 4.3% of 94,000 active | AID 1345082; further: nearly all actives have a fitted effect of over 55% in size
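Cells were seeded at 400 per well, treated with pin-transferred compound, and kept 48 or 72 hr at 37 °C before CellTiter-Glo addition and luminescence imaging of cellular ATP.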
hNpr1 antagonist – human Npr1 receptor antagonism. P16066. Potency, µM (highest dose often 46.3 µM), actives largely listed as inhibitors. 1.6% of 76,000 active. AID 1347048. HEK293 hNpr1 GloSensor cGMP, ANP-stimulated luminescence; calls by dose curve; further: nearly all actives have a fitted effect of over 60% in size
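HEK293 cells stably expressing human Npr1 and cGMP GloSensor pGS-40F, loaded 2 h with 2% GloSensor reagent, given compound 30 min at room temperature. Luminescence read before and 20 min after 0.1 nM hNppA.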
FLuc inh – Photinus pyralis luciferase inhibition; AID 1347043; purified P. pyralis luciferase, luminescence, biochemical; 2.5% of 76,000 active; Potency, µM (highest dose often 115 µM), usual class: inhibitors; further: nearly all actives have a fitted effect of over 65% in size
Target sequence (P08659 whole entry, looked up): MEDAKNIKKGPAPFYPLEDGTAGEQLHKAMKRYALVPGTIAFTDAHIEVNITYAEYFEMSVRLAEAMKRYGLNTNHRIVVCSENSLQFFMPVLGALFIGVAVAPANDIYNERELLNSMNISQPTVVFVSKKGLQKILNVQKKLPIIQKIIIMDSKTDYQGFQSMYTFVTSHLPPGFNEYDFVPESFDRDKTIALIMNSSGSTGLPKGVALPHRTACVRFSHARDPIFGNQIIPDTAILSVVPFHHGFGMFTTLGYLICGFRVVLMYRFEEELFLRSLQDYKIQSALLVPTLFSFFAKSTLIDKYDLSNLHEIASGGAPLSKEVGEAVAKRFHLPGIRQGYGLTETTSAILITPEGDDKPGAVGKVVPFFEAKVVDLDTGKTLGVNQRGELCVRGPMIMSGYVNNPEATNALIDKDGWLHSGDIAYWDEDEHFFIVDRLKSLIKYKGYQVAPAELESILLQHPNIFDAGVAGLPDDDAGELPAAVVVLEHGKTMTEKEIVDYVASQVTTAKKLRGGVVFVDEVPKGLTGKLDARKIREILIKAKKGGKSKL
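Purified P. pyralis luciferase (10nM final) in 50mM Tris acetate pH 7.5, 10mM Mg acetate, 0.01% Tween-20, 0.05% BSA with 10uM D-luciferin and 10uM ATP. Compounds titrated qHTS. Luminescence imaged on CCD.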
HEK293 tox – cytotoxic compounds in HEK 293 cells; 6.6% of 94,000 active; Potency, µM (highest dose often 115 µM), actives largely listed as inhibitors; HEK 293 viability, ATP luminescence (CellTiter-Glo), 48-72 h; further: nearly all actives have a fitted effect of over 60% in size
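Cytotoxicity was scored by loss of ATP-coupled luminescence (CellTiter-Glo) in HEK 293 cells. Compound treatment ran 48 or 72 hr at 37 degree Celsius, 5% CO2, 95% humidity.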
Each line names hits and unclear results; the compound was inactive in the other large screens. Unless noted, the call rests on the fitted dose curve; in most records, active means well fitted curve in the direction sought with a large enough effect; inconclusive means small, poorly fitted or top-dose-only effect, or another doubt; inactive means no such curve, though single readings can be large; an effect the other way counts as inactive or inconclusive.

O=C1COc2ccc(Oc3ccccc3)nc2CN1CCOc1ccccc1	NIH3T3 tox inconclusive, hNpr1 antagonist inconclusive, HEK293 tox 100µM
O=C(NCc1ccccc1)c1nc2c(o1)CCN(Cc1c(F)cccc1F)CC2	NIH3T3 tox inconclusive
CN(C)c1ccc(-c2noc([C@@H]3CCCN3Cc3nc4ccccc4n3C)n2)cn1	NIH3T3 tox inconclusive, HEK293 tox 112µM
O=C(Nc1cccc(-n2cccn2)c1)C1CCCN(Cc2cccc(F)c2F)C1 (stereo not drawn)	NIH3T3 tox inconclusive, HEK293 tox 31.6µM
COc1ccccc1-c1ccc2ncc(Nc3ccc(CN4CCN(C)CC4)cc3)n2n1	NIH3T3 tox 25µM, HEK293 tox 50µM
CC(C)CCN1CCOc2cc(C(=O)Nc3ccc(F)cc3)ccc2C1	NIH3T3 tox inconclusive, hNpr1 antagonist inconclusive, HEK293 tox inconclusive
CC(=O)N1CC(CN2C(=O)c3c(c(C)nn3-c3ccccc3)C2C2CC2)C1 (stereo not drawn)	NIH3T3 tox 22µM, HEK293 tox inconclusive (no result: hNpr1 antagonist, FLuc inh)
O=C(c1ccccc1-c1ncc[nH]1)N1CCOC(Cc2cccc(F)c2)C1 (stereo not drawn)	none
CN(C)c1ccc2ncc(Nc3cc(F)cc(N4CCOCC4)c3)n2n1	NIH3T3 tox inconclusive, FLuc inh inconclusive, HEK293 tox inconclusive
COc1cccc(CNC(=O)c2nnn3c2COC(c2ccc(C)cc2)C3)c1 (stereo not drawn)	HEK293 tox inconclusive
CC(C)(C)c1nc(C(=O)NCCc2ccc(Cl)cc2)n2ccncc12	NIH3T3 tox inconclusive, HEK293 tox 35µM (no result: hNpr1 antagonist, FLuc inh)
CC1(c2cccnc2)N(CCOc2ccccc2)C(=O)OC12CCN(C(=O)CN1CCOCC1)CC2 (stereo not drawn)	NIH3T3 tox inconclusive
O=C(NCCC1CCCCC1)c1ccc2nccn2c1	NIH3T3 tox inconclusive, FLuc inh inconclusive, HEK293 tox 50µM
Cc1nn(-c2ccc(C(F)(F)F)cc2)c(C)c1[C@@H]1C=C[C@@H](NC(=O)NC2CCCCC2)C1	NIH3T3 tox inconclusive, HEK293 tox inconclusive
CCC(O)Cn1nc(C2CCOCC2)nc1C1(C(N)=O)CC1 (stereo not drawn)	none
COCCC1CN(Cc2nc(-c3cccc(C(F)(F)F)c3)oc2C)CCO1 (stereo not drawn)	NIH3T3 tox inconclusive, HEK293 tox inconclusive
Cn1nc(C2CCCN2)c2c(C(=O)NC3CC3)cc(C3CC3)nc21 (stereo not drawn)	none (no result: hNpr1 antagonist, FLuc inh)
O=C(NC1CCCN(c2cc(-c3ccc(Cl)cc3)[nH]n2)C1)c1ccccn1 (stereo not drawn)	NIH3T3 tox inconclusive, FLuc inh 40µM, HEK293 tox 45µM
Cc1cc(C(=O)N2CC(F)(F)C[C@H]2c2nc(C3CC3)no2)ccn1	none
O=C(c1cccc2[nH]ccc12)N1CC(Oc2ccc(-c3nc(-c4ccccc4)no3)cc2)C1	NIH3T3 tox inconclusive, FLuc inh 15.8µM, HEK293 tox inconclusive
O=C(NC1CCN(CCn2nc3n(c2=O)CCCC3)C1)c1ccccc1Cl (stereo not drawn)	none (no result: hNpr1 antagonist, FLuc inh)
CCCN1CCN(C(=O)Cn2c(C)ccc(NC(=O)Nc3ccccc3)c2=O)CC1	FLuc inh 35.5µM
N#Cc1ccc(CN2CCC[C@H]2c2nc(-c3ccnc(N4CCOCC4)c3)no2)cc1	hNpr1 antagonist inconclusive, HEK293 tox inconclusive
Cc1noc(C)c1-c1cc(-c2ccccc2F)cn2cncc12	NIH3T3 tox inconclusive, HEK293 tox 79µM
O=C(Cc1ccccc1)NCC1CN(Cc2ccc3[nH]ccc3c2)CC12CN(c1ccccc1)C2 (stereo not drawn)	NIH3T3 tox 22µM, HEK293 tox 40µM
COc1ccc(CCNC(=O)C2CCCN(Cc3cccc(-c4cccc(C)c4)c3)C2)cc1 (stereo not drawn)	NIH3T3 tox inconclusive, HEK293 tox 22µM (no result: hNpr1 antagonist, FLuc inh)
Cc1ccc(C2Cn3nnc(C(=O)N4CCC(C(=O)Nc5cc(F)cc(F)c5)CC4)c3CO2)cc1 (stereo not drawn)	FLuc inh 28µM
CCC(CC)c1cc([C@H]2CN3CC[C@H]2C[C@@H]3CNC(=O)c2cc(OC)c(OC)c(OC)c2)nc(-c2ccncc2)n1	NIH3T3 tox 20µM, hNpr1 antagonist inconclusive, HEK293 tox 28µM
CC(=O)N1CCC(C(=O)N2CCCN(S(=O)(=O)c3ccccc3)CCC(=O)NCC2)CC1	none
CCc1nc2c(c(-c3ccc(OC)cc3)n1)CN([S+](=O)([O-])c1cccc(OC)c1)CC2	NIH3T3 tox 28µM (no result: hNpr1 antagonist, FLuc inh)
CCCCCC(=O)Nc1nc2c(s1)C[C@@H]1[C@](C)(CO)[C@H](O)CC[C@@]1(C)[C@@H]2CC(=O)N[C@@H](CO)CC(C)C	NIH3T3 tox 79µM, HEK293 tox inconclusive
CN(C)C[C@@H]1CN(Cc2ccccc2)C[C@H]1NC(=O)c1ccco1	none
Cc1nn(-c2ccc(C(C)(C)C)cc2)c(C)c1[C@@H]1C=C[C@@H](NC(=O)c2ccc(N(C)C)cc2)C1	NIH3T3 tox inconclusive, HEK293 tox inconclusive
COc1ccc(-c2cc(-c3cccnc3)c3cncn3c2)cc1OC	NIH3T3 tox 35µM, HEK293 tox inconclusive
COc1cc(-c2ccnc3nc(CCC4CCCC4)nn23)cc(OC)c1OC	NIH3T3 tox 5.6µM
CC1=C[C@@H](CNC(=O)CN(C)C)[C@H](C(C)C)C[C@H]1Cc1nc2ccccc2[nH]1	NIH3T3 tox 100µM, HEK293 tox inconclusive
COc1cccc(-c2ccc(C(=O)N3CCC(NC(=O)c4ccccc4C)CC3)cc2)c1	NIH3T3 tox 40µM, HEK293 tox inconclusive (no result: hNpr1 antagonist, FLuc inh)
O=C(c1cccs1)N1CCN(C(=O)c2nnn3c2COC(c2ccc(Cl)cc2)C3)CC1 (stereo not drawn)	none
NC(=O)CC1=C2CCCCC2N(Cc2ccccc2)C1=O (stereo not drawn)	none
CCCCCC(=O)Nc1nc2c(s1)C[C@@H]1[C@](C)(CO)[C@H](O)CC[C@@]1(C)[C@@H]2CC(=O)NC1CCCCC1	NIH3T3 tox inconclusive
COc1ccc(-c2cccc(C(=O)N3CCC(NC(=O)Nc4ccc(Cl)cc4)CC3)c2)nn1	NIH3T3 tox 25µM, HEK293 tox 45µM (no result: hNpr1 antagonist, FLuc inh)
C=CCNC(=O)c1csc2nc(-c3cccc(C(F)(F)F)c3)cn12	NIH3T3 tox inconclusive, FLuc inh inconclusive, HEK293 tox inconclusive
Cc1c(CC(=O)N2CCC(O)CC2)c2c(n1Cc1ccccc1F)CCCC2=O	none
COCCN1CCNc2nc(CNCc3cnccn3)n(Cc3ccccc3)c2C1=O	NIH3T3 tox inconclusive
